PMC12136788
Whole data set: some 5,800 sequences, median “enrichment r” near 0.68, cut for the highest 2% near 11. Not all results are given here.

T1: UNK ZnF1-6 (called full-length) (human, UniProt Q9C0B0 30-357)
T1 sequence: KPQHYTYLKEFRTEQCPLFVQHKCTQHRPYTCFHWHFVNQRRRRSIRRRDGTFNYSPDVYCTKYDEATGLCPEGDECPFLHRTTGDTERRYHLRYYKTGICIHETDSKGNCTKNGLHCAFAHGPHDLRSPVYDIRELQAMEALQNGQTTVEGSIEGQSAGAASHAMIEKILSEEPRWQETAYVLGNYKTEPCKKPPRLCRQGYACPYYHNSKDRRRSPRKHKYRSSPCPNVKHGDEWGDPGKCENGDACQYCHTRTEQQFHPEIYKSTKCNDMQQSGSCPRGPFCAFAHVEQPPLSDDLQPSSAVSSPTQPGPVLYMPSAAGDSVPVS

B1: chr22:36281679:36281692:-|3pUTR|ENSG00000100345|msi1_unk|total|mutant (ssRNA)
RNA: GGGAGUUCUACAGUCCGACGAUCUCUUGUGUCUACUCCCGGACUGGGCCCGAGGGUGGUUUACCUGCACCGUUGACUCAGUACCGUUUAAAAAUCUGCCACCUGCACAGGUAUUUUUGAAAGCAAAAUAAGGUUUUCUUUUUUCAACAGAGGAUUGAGCAUCA
B2: chr7:137227872:137228000:-|3pUTR|ENSG00000105894|msi1_unk|total|mutant (ssRNA)
RNA: GGGAGUUCUACAGUCCGACGAUCGGAACAUAAAAAGGACAUCAGCAAACAGGAUCAGUUAACUAUUGCAUUUAUAUGUACCGCCGGCUUUGUAUUCAAAAAUUAUCUACCGCUAAGUACACAAUAAGCAAAAACAAAAAGAAACAACAGAGGAUUGAGCAUCA
B3: ENSG00000165476:stop:overlap|stop_codon|ENSG00000165476|stop_codon|NA|stop_codon (ssRNA)
RNA: GGGAGUUCUACAGUCCGACGAUCAAGAGGUGCGGUACGGGUCACUAAAAUACAAAGUGAAGAAACGACCACAAGUGUAUUUUUAGUCAUCUACACGUCAAAUAUCCCAAGACAGAUUAUGCUAAAUACAUCGACUUCAUCUUCCAACAGAGGAUUGAGCAUCA
B4: ENSG00000138660:stop:overlap|stop_codon|ENSG00000138660|stop_codon|NA|stop_codon (ssRNA)
RNA: GGGAGUUCUACAGUCCGACGAUCCUGUAUUAGAACUGUCUGAUUCUGGCAUAAGGCAUUCUGACACAGAUCAACAGACUCGAUAGGGUAAAAUUGUGUGACCUUGUUUAUCAGUUAUGACCAAAUGUUAAAAACCAACUAGAACAACAGAGGAUUGAGCAUCA
B5: chr3:11557161:11557262:-|3pUTR|ENSG00000144560|msi1|total|mutant (ssRNA)
RNA: GGGAGUUCUACAGUCCGACGAUCCCUCUGACUUUAUACUGUUAUUACUGCAUUUAUUAUUUGCUAUAUUAACCGCUACUAACCCGAAAUCCGAUGAAGCAAGCAUGACAGACACAGCUGUGGAGGUCACAGCUGCUCCUUUUUCAACAGAGGAUUGAGCAUCA
B6: ENSG00000198589:be:win_7201|CDS|ENSG00000198589|bound_else_gene|NA|bound_elsewhere_windowed (ssRNA)
RNA: GGGAGUUCUACAGUCCGACGAUCGAGAGUGAAUUUGUUUCCUGCCAGCUUCACCAAUGGAUUGAUCUCAUUUUUGGCUAUAAACAGCAAGGACCAGAAGCUGUCCGAGCCCUCAAUGUGUUCUAUUACUUGACCUAUGAAGGACAACAGAGGAUUGAGCAUCA
B7: ENSG00000124766:be:win_1851|3pUTR|ENSG00000124766|bound_else_gene|NA|bound_elsewhere_windowed (ssRNA)
RNA: GGGAGUUCUACAGUCCGACGAUCAGAGACUUGAAGGAGUCUCCCCCUUCCUGCAUCACCACCUUGGUUUUGUUUUAUUUUGCUUCUUGGUCAAGAAAGGAGGGGAGAACCCAGCGCACCCCUCCCCCCCUUUUUUUAAACGCGCAACAGAGGAUUGAGCAUCA
B8: chr9:125236489:125236593:-|3pUTR|ENSG00000044574|msi1_unk|total|mutant (ssRNA)
RNA: GGGAGUUCUACAGUCCGACGAUCUGCCGACACUGAUCUGCCCGUGCUGUAAUAUUGUAAAUACUGGACUCAGGAACUUUUGUCCGGAAAAAAUUGAAAGAACUUAAGUCUCGAAUGUAAUUGGAAUCUUCACCUCAGAGUGGACAACAGAGGAUUGAGCAUCA
B9: chr12:64128047:64128160:+|CDS|ENSG00000196935|unk|FALSE|unique (ssRNA)
RNA: GGGAGUUCUACAGUCCGACGAUCGGCAGCCUGACCAACAUCAGCCGGCACGACUCCCUCAAGAAGAUCGACAGCCCUCCCAUUAGAAGGUCCACGUCAUCAGGGCAAUACACGGGCUUCAAUGACCACAAGCCACUGGACCCACAACAGAGGAUUGAGCAUCA
B10: chr11:30010719:30012678:-|CDS|ENSG00000182255|control|control|control (ssRNA)
RNA: GGGAGUUCUACAGUCCGACGAUCUUUGCUCAAGAAAUUUCGGAGCUCUACUUCUUCUUCCCUGGGGGACAAGUCAGAGUAUCUAGAGAUGGAAGAAGGAGUUAAGGAAUCUCUGUGUGCAAAGGAGGAGAAGUGUCAGGGAAACAACAGAGGAUUGAGCAUCA
B11: chr11:101473508:101473773:-|CDS|ENSG00000137672|control|control|control (ssRNA)
RNA: GGGAGUUCUACAGUCCGACGAUCUCCUCAAAUAAUAUCUGAAGGUCUUUAUGCAAUUGCUGUAGUUUUAAGUUUCUCUAGGAUAGCUUAUAUUUUACCAGCAAAUGAAAGCUUUGGACCUCUGCAGAUAUCACUUGGAAGAACCAACAGAGGAUUGAGCAUCA
B12: ENSG00000092201:stop:overlap|stop_codon|ENSG00000092201|stop_codon|NA|stop_codon (ssRNA)
RNA: GGGAGUUCUACAGUCCGACGAUCUUCCCCGCGUGCCAGCCUUGGUCAUGCAUAGCAGCACCUCUCGCAGUCUCUUCCCGCCCUAGAAGAGGCAACAUCCUUCCCUCCUACUCCGUGGUCACGUCUUGCUGCCCUCCCCUGCCGCAACAGAGGAUUGAGCAUCA
B13: chr8:143915815:143915916:-|3pUTR|ENSG00000178209|msi1|FALSE|unique (ssRNA)
RNA: GGGAGUUCUACAGUCCGACGAUCGCCAGGUGCCUUGGAGGGUCCCAAGCUGGGCCCCAGCCCACCCUCCUGUCUUCCCAGGGUAGCCCGCCUGCCAGUCCUAGCUGCACAGGGCAGCUGGGCCCAACCCUGUCUGUAGAGGGCCAACAGAGGAUUGAGCAUCA
B14: chr1:17067933:17068034:-|3pUTR|ENSG00000117115|msi1|total|mutant (ssRNA)
RNA: GGGAGUUCUACAGUCCGACGAUCACAUAAGGACCCUGGCCUACCCUCCAGCCCAACAGCCAGUUCUGGGUCAGCUGCCAACUCCGGGGUGGUUUGAUUAUCCCAUUGAAAUUCACCAGUGCCUUUGCCAAAGACCCUCUCAUUCAACAGAGGAUUGAGCAUCA
B15: chr22:31279490:31279591:+|3pUTR|ENSG00000182541|msi1|FALSE|unique (ssRNA)
RNA: GGGAGUUCUACAGUCCGACGAUCAGCAGCUUGGGCUGGGAAGAGGUGGUGGCAGAGUCUCAAAGCUGAGAUGCUGAGAGAGAUAGCUCCCUGAGCUGGGCCAUCUGACUUCUACCUCCCAUGUUUGCUCUCCCAACUCAUUAGCAACAGAGGAUUGAGCAUCA
B16: chr1:193029531:193029688:-|CDS|ENSG00000116750|unk|total|mutant (ssRNA)
RNA: GGGAGUUCUACAGUCCGACGAUCUUGAUAUCUUCACUUUUAUAUUUUACCGGUAAUUAAUAAUGCUUGUGCUACUCAAGCCACCGUGAGUGUGUUACUGAACUGUACCCACCAGGAUGUCCAUUCCGGCGAGACAUUAUCAGACAACAGAGGAUUGAGCAUCA
B17: ENSG00000099250:stop:overlap|stop_codon|ENSG00000099250|stop_codon|NA|stop_codon (ssRNA)
RNA: GGGAGUUCUACAGUCCGACGAUCCAAUUCACGGAGAAAUGUGGUCAUCUGGAAAAGGAGUCUGCUCCCUGGAUGCGAAUCUGUAGCCUGGAUUCUGGAAGGCGAUGCUGAUUUAGGAGGUGGAGUGAAUGGAGAAUUGAAAAGCAACAGAGGAUUGAGCAUCA
B18: chr12:10081268:10081413:-|three_prime_utr|ENSG00000150048|control|control|control (ssRNA)
RNA: GGGAGUUCUACAGUCCGACGAUCUCAGUACUACCAGCUCUCCAAUACUGGUCAAGACACCAUUUCUCAAAUGGAAGAAAGAUUAGGAAAUACGUCCCAAGAGUUGCAAUCUCUUCAAGUCCAGAAUAUAAAGCUUGCAGGAAGCAACAGAGGAUUGAGCAUCA
B19: chr15:63774837:63774950:-|CDS|ENSG00000103657|unk|total|mutant (ssRNA)
RNA: GGGAGUUCUACAGUCCGACGAUCGUAACAACAUUUCUUAAAGGAGUCACUAUUCCUAAUUCUGGGGCAGACACUUCCGGUCGCCGAUCCGCUUCUGAGUUGCUGCUUGGUUUGGCAGCUCAACGAGGCUCAUUGCGAUAUCUUCAACAGAGGAUUGAGCAUCA
B20: ENSG00000086827:stop:overlap|stop_codon|ENSG00000086827|stop_codon|NA|stop_codon (ssRNA)
RNA: GGGAGUUCUACAGUCCGACGAUCUAAUUCGUGCCUUGUUUCAGAACACAGAAAGAAGAGCAGCUGCCCUUGCUAAAAUUAAAUAGCUCCAUCUUCUUAAGAAAGCUAUGUCUUGAAUAUGUGGAUUCUUCCCUUGGCAUAAUUCAACAGAGGAUUGAGCAUCA
B21: chr10:27397735:27399240:-|CDS|ENSG00000182077|control|control|control (ssRNA)
RNA: GGGAGUUCUACAGUCCGACGAUCUCUUCUAGGCUACCCAGUGUUACAAAGUGCAAUUUCAACAAUAAUAGGGGUGUGUGUUUUAGCUGCAGCGAAAGCAUACAUCUUCAGAACAUUUUUUAAGAUUAUGUUUCUUGUUAUGAUCAACAGAGGAUUGAGCAUCA
B22: ENSG00000124766:be:win_3751|3pUTR|ENSG00000124766|bound_else_gene|NA|bound_elsewhere_windowed (ssRNA)
RNA: GGGAGUUCUACAGUCCGACGAUCUUGUACAUUUAAGUCUGUAUUAUAAUAAGCAAAAAGAUUGUGUGUAUGUAUGUUUAAUAUAACAUGACAGGCACUAGGACGUCUGCCUUUUUAAGGCAGUUCCGUUAAGGGUUUUUGUUUCAACAGAGGAUUGAGCAUCA

target: T1, UNK ZnF1-6 (called full-length); assay: nsRBNS (natural sequence RNA bind-n-seq); RBNS binding buffer (assumed for nsRBNS): 25 mM Tris pH 7.5, 150 mM KCl, 3 mM MgCl2, 0.01% Triton X-100, 500 ug/ml BSA, 20 U/ml SUPERase-In, 4 C; UNK is unkempt and MSI1 is Musashi-1; names of the RNAs are library labels; protein concentration not given here; high values mean tight binding

Binder | binding signal
B1 | 0.546 enrichment R
B2 | 0.517 enrichment R
B3 | 0.648 enrichment R
B4 | 0.713 enrichment R
B5 | 0.51 enrichment R
B6 | 0.478 enrichment R
B7 | 0.704 enrichment R
B8 | 0.446 enrichment R
B9 | 1.28 enrichment R
B10 | 0.697 enrichment R
B11 | 0.473 enrichment R
B12 | 0.859 enrichment R
B13 | 1.03 enrichment R
B14 | 0.749 enrichment R
B15 | 0.852 enrichment R
B16 | 0.805 enrichment R
B17 | 0.76 enrichment R
B18 | 0.413 enrichment R
B19 | 0.574 enrichment R
B20 | 1.49 enrichment R
B21 | 0.38 enrichment R
B22 | 0.359 enrichment R
